The values that follow come from PubChem BioAssay (NCATS).

Experiment [1] is described as follows: S16 Schwann cell viability assay (CellTiter-Glo assay) (AID 624031). Note: nearly all actives have a fitted effect of over 70% in size. The method, boiled down: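 Concentration-effect curves come from CellTiter-Glo luminescence of S16 rat Schwann cells after 24 h compound exposure. Each reading was normalized to DMSO wells (0%) and wells without cells, and curves were ranked by r2 and response magnitude.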
A further experiment has as its system CP185. The experiment is described as follows: qHTS profiling for inhibitors of Plasmodium falciparum proliferation (AID 504749). Note: nearly all actives have a fitted effect of over 60% in size. Conditions: P. falciparum in erythrocytes, SYBR Green DNA, 72 h; series mostly up to 28.7 µM. The method, boiled down:
(§1)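 Three-day growth assay of blood-stage parasites in erythrocytes (0.3% parasitemia, 2.5% hematocrit) at 37 C, 5% CO2, quantified by SYBR Green DNA staining after overnight detergent lysis.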

The next experiment deals with CP211. The experiment is described as above. Conditions: P. falciparum in erythrocytes, SYBR Green DNA, 72 h; series mostly up to 28.7 µM. The method in brief:
as §1

A further experiment deals with CP217. Described as above. Conditions: P. falciparum in erythrocytes, SYBR Green DNA, 72 h; series mostly up to 28.7 µM. The method, boiled down:
as §1

In the next experiment the test system is CP250. The experiment is described as above. Conditions: P. falciparum in erythrocytes, SYBR Green DNA, 72 h; series mostly up to 28.7 µM. The method, boiled down:
as §1

A further experiment has as its system CP252. The experiment is described as above. Conditions: P. falciparum in erythrocytes, SYBR Green DNA, 72 h; series mostly up to 28.7 µM. The method in brief:
as §1

The next experiment has as its system CP256. The description is as above. Conditions: P. falciparum in erythrocytes, SYBR Green DNA, 72 h; series mostly up to 28.7 µM. The method in brief: as §1
The subject of a further experiment is CP262. Described as above. Conditions: P. falciparum in erythrocytes, SYBR Green DNA, 72 h; series mostly up to 28.7 µM. The method in brief: as §1
Another experiment relates to CP265. The description is as above. Conditions: P. falciparum in erythrocytes, SYBR Green DNA, 72 h; series mostly up to 28.7 µM. The method in brief:
as §1

In another experiment the test system is CP291. Described as above. Conditions: P. falciparum in erythrocytes, SYBR Green DNA, 72 h; series mostly up to 28.7 µM. The method in brief: as §1
For another experiment, the system named is CP305. The description is as above. Conditions: P. falciparum in erythrocytes, SYBR Green DNA, 72 h; series mostly up to 28.7 µM. The method in brief: as §1
For the next experiment, the system named is CP315. The experiment is described as above. Conditions: P. falciparum in erythrocytes, SYBR Green DNA, 72 h; series mostly up to 28.7 µM. The method in brief:
as §1

Another experiment has as its system CP335. The experiment is described as above. Conditions: P. falciparum in erythrocytes, SYBR Green DNA, 72 h; series mostly up to 28.7 µM. The method in brief:
as §1

Another experiment concerns ECU. The description is as above. Conditions: P. falciparum in erythrocytes, SYBR Green DNA, 72 h; series mostly up to 28.7 µM. The method, boiled down:
as §1

A further experiment has as its system HB3. Described as above. Conditions: P. falciparum in erythrocytes, SYBR Green DNA, 72 h; series mostly up to 28.7 µM. The method, boiled down: as §1
The next experiment relates to N140. The description is as above. Conditions: P. falciparum in erythrocytes, SYBR Green DNA, 72 h; series mostly up to 28.7 µM. The method, boiled down:
as §1

A further experiment concerns TAB113. Described as above. Conditions: P. falciparum in erythrocytes, SYBR Green DNA, 72 h; series mostly up to 28.7 µM. The method in brief: as §1
For a further experiment, the system named is PC15. The description is as above. Conditions: P. falciparum in erythrocytes, SYBR Green DNA, 72 h; series mostly up to 28.7 µM. The method in brief:
as §1

The test system of the next experiment is 3D7. The experiment is described as above. Conditions: P. falciparum in erythrocytes, SYBR Green DNA, 72 h; series mostly up to 28.7 µM. The method, boiled down:
as §1

The next experiment relates to CP203. The description is as above. Conditions: P. falciparum in erythrocytes, SYBR Green DNA, 72 h; series mostly up to 28.7 µM. The method, boiled down:
as §1

Records with an inconclusive call do not appear. Calls of active or inactive are those of the source. Calls come from the whole dose curve; as a rule, active = well fitted curve in the direction sought with a large enough effect; inconclusive = small, poorly fitted or top-dose-only effect, or another doubt; inactive = no such curve, though single readings can be large; an effect the other way counts as inactive or inconclusive.
Potency is the fitted concentration of half-maximal effect.

`CC(=O)O[C@H]1C[C@H](O[C@H]2[C@@H](O)CC(O[C@H]3[C@@H](O)C[C@H](O[C@H]4CC[C@@]5(C)[C@H](CC[C@@H]6[C@@H]5CC[C@]5(C)[C@@H](C7=CC(=O)OC7)CC[C@]65O)C4)O[C@@H]3C)O[C@@H]2C)O[C@H](C)[C@H]1O[C@@H]1O[C@H](CO)[C@@H](O)[C@H](O)[C@H]1O` (some centres undefined): the Potency entry (in experiment [1]; in the experiment on CP185; in the experiment with CP211; in the experiment on CP217; with CP250; in the experiment with CP252) was “inactive” each time. In addition, the Potency result in the experiment on CP256, in the experiment with CP262, with CP265, in the experiment with CP291, in the experiment on CP305 and in the experiment on CP315 was “inactive” each time. Moreover, the Potency result with CP335, with ECU, in the experiment with HB3, with N140 and in the experiment on TAB113 was “inactive” in each case.

With `C#CC1(O)C=CC2C3CCC4=CC(=O)CCC4C3CCC21CC` (centres undefined), the Potency entry (in experiment [1]; in the experiment on CP217; in the experiment with CP252; in the experiment on ECU; in the experiment on N140) was “inactive” in each case. Besides, the Potency is 15.1 µM (active) in the experiment with CP291, 10 µM (active) in the experiment with HB3 and 11.2 µM (active) with PC15.

For `C[C@@H](N)[C@@H](O)c1ccc(O)c(O)c1`, the Potency in experiment [1] is 28.7 µM (active). Further, the Potency entry in the experiment on 3D7, in the experiment on CP185, in the experiment on CP203, in the experiment on CP211, with CP217 and in the experiment on CP250 was “inactive” in each case. Besides, the Potency entry with CP252, in the experiment with CP256, in the experiment on CP262, in the experiment with CP265, with CP291 and in the experiment on CP305 was “inactive” each time. The Potency entry with CP315, with CP335, in the experiment on ECU, with HB3, with N140 and in the experiment on PC15 was “inactive” in each case. The Potency entry in the experiment with TAB113 was “inactive”.

In the case of `C[C@]12CC[C@H]3[C@@H](CC[C@@]45O[C@@H]4C(=O)C(C#N)C[C@]35C)[C@@H]1CC[C@@H]2O` (some centres undefined), the Potency entry (in [1]; in the experiment with 3D7; in the experiment on CP203; with CP211; in the experiment on CP262; with CP291) was “inactive” in each case. Moreover, the Potency result in the experiment with CP305, in the experiment with CP315, in the experiment on CP335, in the experiment on HB3 and with PC15 was “inactive” throughout.

Consider `CC1CC[C@@]2(NC1)OC1CC3C4CC[C@@H]5CC(O)CC[C@@]5(C)C4CC[C@]3(C)C1C2C` (some centres undefined), for which the Potency result (in experiment [1]; in the experiment with 3D7; in the experiment with CP185; in the experiment on CP203; in the experiment with CP211; in the experiment with CP250) was “inactive” each time. Further, the Potency entry with CP252, in the experiment with CP262, with CP291, in the experiment on CP305, with CP315 and in the experiment with PC15 was “inactive” each time. In addition, in the experiment with TAB113, the Potency entry is “inactive”. The Potency in the experiment with ECU was 12.6 µM (active).

`O=C1CC2OCC=C3CN4CC[C@]56c7ccccc7N1C5C2[C@H]3C[C@H]46` (some centres undefined): the Potency entry (in [1]; with 3D7; in the experiment with HB3; in the experiment with PC15) was “inactive” in each case. The Potency with CP256 is 8.91 µM (active); in the experiment with CP335, 5.36 µM (active).

As for `CC(Cc1ccccc1)N(C)C` (centres undefined), the Potency result (in [1]; in the experiment on 3D7; in the experiment with CP185; in the experiment on CP203; in the experiment with CP211; in the experiment with CP217) was “inactive” in each case. Further, the Potency entry in the experiment on CP250, in the experiment with CP252, with CP256, in the experiment with CP265, in the experiment with CP291 and with CP305 was “inactive” throughout. Moreover, the Potency entry with CP315, with CP335, in the experiment on ECU, in the experiment on HB3, with N140 and in the experiment with PC15 was “inactive” throughout. Also, the Potency entry with TAB113 is “inactive”.

As to `C#CCN1CC(=O)N(COC(=O)[C@@H]2[C@@H](C=C(C)C)C2(C)C)C1=O`, the Potency result (in experiment [1]; in the experiment with 3D7; in the experiment on CP185; in the experiment with CP203; with CP211; in the experiment on CP217) was “inactive” each time. Also, the Potency entry in the experiment on CP250, in the experiment with CP252, with CP256, in the experiment on CP262, with CP265 and in the experiment with CP291 was “inactive” in each case. Further, the Potency entry in the experiment with CP305, in the experiment with CP315, with CP335, in the experiment with ECU, with HB3 and with N140 was “inactive” throughout. Besides, the Potency result with PC15 and in the experiment on TAB113 was “inactive” throughout.

On to `CCN(CC)C(=O)N[C@@H]1C=C2c3cccc4[nH]cc(c34)C[C@H]2N(C)C1`, for which the Potency result in the experiment on CP203 and with CP315 was “inactive” in each case. The Potency in the experiment on CP265 is 10 µM (active); in the experiment on N140 it was 12.6 µM (active); in the experiment on TAB113 it was 7.94 µM (active).

For the molecule `NC(Cc1ccc(Oc2cc(I)c(O)c(I)c2)c(I)c1)C(=O)O` (centres undefined), the Potency entry (in [1]; in the experiment on 3D7; with CP185; with CP203; with CP211; in the experiment on CP217) was “inactive” throughout. Further, the Potency result with CP250, in the experiment on CP252, with CP256, in the experiment with CP262, in the experiment with CP265 and with CP291 was “inactive” in each case. The Potency entry in the experiment on CP305, in the experiment with CP315, in the experiment on CP335, in the experiment with ECU, with HB3 and with PC15 was “inactive” in each case. The Potency entry in the experiment on TAB113 was “inactive”.

For the molecule `CC(C)CCC(=O)OC1CCC2C3CCC4=CC(=O)CC[C@]4(C)C3CC[C@]12C` (some centres undefined), the Potency with CP185 is 10 µM (active); with CP250, 10 µM (active); in the experiment with CP256, 7.94 µM (active); with CP265, 7.94 µM (active); in the experiment with ECU, 10 µM (active); with TAB113, 7.08 µM (active). Also, the Potency result in the experiment with CP203, in the experiment with CP211, in the experiment with CP262, in the experiment on CP305 and in the experiment on CP315 was “inactive” throughout.

On to `O=C1CC2OCC=C3CN4CCC56c7ccccc7N1C5[C@H]2[C@H]3C[C@H]46` (some centres undefined) (tested in a mixture with another compound), for which the Potency result (in [1]; in the experiment with CP185; in the experiment with CP211; in the experiment with CP217; in the experiment on CP250; in the experiment with CP252) was “inactive” each time. The Potency result with CP256, in the experiment on CP265, in the experiment on CP291, in the experiment on CP315, with CP335 and in the experiment with N140 was “inactive” each time. In addition, the Potency result in the experiment with PC15 and with TAB113 was “inactive” each time.

On to `C=CC[C@]1(O)CCC2C3CCC4=CCCCC4C3CCC21C` (some centres undefined), for which the Potency result in the experiment with 3D7, in the experiment with CP185, with CP203, with CP211, with CP217 and with CP250 was “inactive” each time. The Potency result in the experiment on CP252, in the experiment on CP256, with CP262, in the experiment with CP265, in the experiment with CP291 and with CP305 was “inactive” in each case. The Potency entry in the experiment on CP315, with CP335, with ECU, with N140 and in the experiment with TAB113 was “inactive” in each case.

On to `CCC(=O)OC1(c2ccccc2)CCN(C)CC1C` (centres undefined), for which the Potency result (in experiment [1]; in the experiment on 3D7; in the experiment on CP211; in the experiment on CP262; in the experiment with CP315; in the experiment with ECU) was “inactive” in each case. The Potency result in the experiment with HB3 and with PC15 was “inactive” each time.
